Screening data as filed in PubChem.
The list is a sample of the results.
aSyn UTR act = Activators via SNCA 5'UTR binding, MLPCN. activity score, % (tested at 7.5 µM), hits read low. alpha-synuclein 5'UTR reporter, activators screen. 300,000 compounds, 7.1% hits; in the data active = activity score below about -60%
Numbers stand for hits; n = inactive.

SMILES	aSyn UTR act
Cc1nc(-c2ccc(NC(=O)Cc3ccccc3)cc2)cs1	-164
CN(C)CCCNc1cc(C(C)(C)C)nc2c(-c3ccc(Cl)cc3)cnn12	n
CNC(=S)N/N=C/c1ccc(N(C)C)cc1	-89
Oc1ccc(N=C/C=C/c2ccc(Br)cc2)cc1-c1nc2ccccc2s1	-107
COc1ccc(OCc2cc(C(=O)NCc3cccc(C)n3)no2)c(Cl)c1	-65
COC(=O)Nc1nc2ccc(C(=O)c3ccc(F)cc3)cc2[nH]1	n
CCC(=O)NCCc1nc2cc(NC(=O)c3ccco3)ccc2n1C	-73
CC(=O)Oc1ccc(-c2csc(Nc3ccc(Cl)cn3)n2)cc1	-135
Cc1ccccc1C1=NC(c2ccc(F)cc2F)ON1 (stereo not drawn)	-90
Cc1ccc2nc(NC(=O)c3ccc(Cl)s3)sc2c1	-133
CCOc1ccc(-n2c(SCc3ccc([N+](=O)[O-])cc3)nnc2-c2ccccc2)cc1	n
CC(C)c1ccc(NC(=S)NNC(=O)c2cccs2)cc1	-95
C(=C\c1nc(N2CCCC2)c2ccccc2n1)/c1ccccc1	-106
CC1Cc2ccccc2N1c1ncnc(N)c1[N+](=O)[O-] (stereo not drawn)	n
CCc1ccc(-c2cn3nc(C)c(C)nc3n2)cc1	n
COc1ccc(-c2noc(CCc3ccccc3)n2)cc1	-148.0
Cc1ccc(-c2cc(-c3c(C)nn(C)c(=O)c3N)[nH]n2)cc1	-110
COC(=O)COc1ccc(Cl)cc1C1Nc2ccccc2C(=O)N1c1ccc(OC)cc1 (stereo not drawn)	-88
O=C(CSc1nc2ccccc2[nH]1)c1ccc(Cl)s1	-113
COc1ccc(OCC(=O)Nc2ccc(OC)c(S(=O)(=O)N3CCCCC3)c2)cc1	-95.8
Cc1[nH]n(-c2cccc(Cl)c2)c(=O)c1C=NCC(C)C	-168
O=Cc1ccc(OCc2ccc3ccccc3c2)cc1	-132
COc1cccc(NC(=S)Nc2cccc3ccccc23)c1	-70
C=CCN1C(=O)/C(=C2/Sc3ccc(OC)cc3N2C)SC1=Nc1ccc(OC)cc1	-79
O=C(Nc1ccccn1)c1ccc(COc2ccccc2Cl)o1	-70.9
SMILES	aSyn UTR act
Cn1c(=O)oc2cc(S(=O)(=O)N3CCCC(C(=O)NC4CCCc5ccccc54)C3)ccc21 (stereo not drawn)	n
Cc1cc(C)n(-c2ccc(C(=O)Nc3ccc4c(c3)OCO4)cc2)n1	-173
COc1ccc(/C=N/NC(=O)c2ccncc2)cc1COc1ccc(NC(C)=O)cc1	n
O=C(Nc1ccc(NC(=O)c2ccc([N+](=O)[O-])o2)cc1Cl)c1ccco1	-173
CN1CCc2c(sc3c2C(=O)NC(c2cn(Cc4ccccc4)c4ccccc24)N3)C1 (stereo not drawn)	n
Nc1nc(-c2ccccc2)cc(-c2ccccc2O)n1	-123
CCOC(=O)C(=Cc1ccc(OCc2ccc([N+](=O)[O-])cc2)c(OC)c1)C(=O)OCC	-267
O=C1/C(=C/c2cccs2)CCC/C1=C\c1cccs1	-125
O=[N+]([O-])c1ccc(N=Cc2sc3ccccc3c2O)cc1	-68.3
Oc1ccc(/C=N/Nc2ccc(Cl)nn2)cc1O	-134
COC(=O)c1ccccc1NC(=O)NCCc1ccccc1OC	-134
Cc1c(C(=O)Nc2nc3ccccc3[nH]2)oc2ccccc12	-258
CCc1c(C)nc2cc(-c3ccc(OC)cc3)[nH]n2c1=O	-156
COc1ccc(-c2cc(-c3ccc(OC)c(OC)c3)n[nH]2)c(O)c1	-163
Cn1cc(C(=O)N/N=C/c2c(O)ccc3ccccc23)ccc1=O	n
Cc1ccc(-c2nc(C=Nc3ccc(O)cc3)c(O)o2)cc1	-95
Cc1[nH]c2ccccc2c1C(=O)COc1ccccc1	-113
Cc1ccc(C(=O)NC(=S)N(C)C2CCCCC2)cc1	-84.0
COc1ccc(-c2cc(COc3ccccc3)on2)cc1	-132
O=C(c1cc(-c2cccs2)on1)N1CCCc2ccccc21	-79
CCOc1ccc(C(=O)CSCCC(=O)O)cc1	n
Cc1cccc(/C=N/N2CCN(c3ccccc3)CC2)c1	-140
C(=C\c1nc(-c2ccncc2)no1)/c1ccccc1	-131.8
COc1cc2c(cc1NC(=O)CN1CCN(S(=O)(=O)c3ccccc3F)CC1)oc1ccccc12	-91
CCOC(=O)/C(C#N)=C/Nc1ccccc1OC	-122
SMILES	aSyn UTR act
CCOC(=O)N=Nc1c2ccccc2c2nc3no[nH]c3nc12	n
CCOC(=O)C(C)Oc1cccc2c(=O)n(CC(=O)NCc3ccco3)ccc12 (stereo not drawn)	n
CCC(=O)n1nc(-c2ccc(OC)cc2)nc1NCc1cccs1	-102.4
COc1ccccc1Nc1nc(-c2sc(NC(=O)c3cccc(Cl)c3)nc2C)cs1	-85.5
O=C(c1ccccc1)N1CCN(CC#Cc2ccccc2)CC1	-66
COc1ccc(-c2csc(Nc3ccc(C)cn3)n2)cc1OC	-120.0
O=[N+]([O-])c1cccc(/C([O-])=C(/C(=S)Nc2ccccc2)[n+]2ccccc2)c1	-105
CCOC(=O)C(C)/C(C)=N/NC(=O)c1cc2ccccc2cc1O (stereo not drawn)	n
COc1cc(-c2ccc(=O)[nH]n2)ccc1OC(F)F	n
CCOc1ccc2c(c1)c(N=O)c(O)n2C	-64.9
CC(=O)Nc1ccc(-c2nc3c(C)cccc3[nH]2)cc1	-141
CCOC(=O)Nc1nc(-c2ccccc2)c(C(=O)c2ccccc2)s1	n
O=C(CC(Nc1ccc(F)cc1)c1ccccc1)c1ccccc1 (stereo not drawn)	-89
CC(C)COc1ccc(C(=O)Nc2ccc(NC(=O)c3ccco3)c(Cl)c2)cc1	-149
O=C(Nc1ccc2oc(-c3ccncc3)nc2c1)c1ccccc1F	-135
CCOc1c(OC(C)=O)ccc(/C=C/c2ccc3cccc(OC)c3n2)c1[N+](=O)[O-]	-76
CC(=O)c1ccc2oc3ccccc3c(=O)c2c1	-81
Cc1nc2ccccn2c1C(=O)N/N=C/c1ccc2c(c1)OCO2	-96
O=[N+]([O-])c1ccc(Cc2nnc(-c3ccc(F)cc3)o2)cc1	-86.4
N#Cc1ccc(N2Cc3ccccc3C2=NC(=O)c2cccnc2Cl)cc1	-106
Cc1cc(N2CCN(C)CC2)nc2ccc(NC(=S)N3CCCCC3)cc12	-85
CC(=O)Nc1cccc(NC(=O)c2oc3ccccc3c2C)c1	-272.2
COc1ccc(O)c(/C=N/N2CCCCC2)c1	-150
COc1ccc2nc(NC(=O)c3ccc([N+](=O)[O-])o3)sc2c1	-161
CC(C)(C)c1ccc(C(=O)Nc2cccnc2)cc1	-91.0
SMILES	aSyn UTR act
Cc1ccc(S(=O)(=O)n2nc(-c3ccco3)nc2SCc2ccccc2)cc1	-73.6
CC1CCN(c2oc(-c3ccccc3Cl)nc2C#N)CC1	-144
COc1ccc(C(=O)N/N=C(\c2ccccc2)c2ccccn2)cc1	n
CC(/C=N/Nc1ccc2nncn2n1)=C\c1ccccc1	-71.9
COc1ccc(-c2cc(C(=O)Nc3cc(C)on3)no2)cc1	-70.5
C/C(=N\NC(=O)c1ccccc1O)c1ccc(Br)s1	-162
COc1ccnc(CSC(N)=Nc2ccc(F)cc2)c1	-111.4
COc1ccc2cc(CCNC(=O)c3ccco3)c(=O)[nH]c2c1	-117
CCCc1nnc(NC(=O)Nc2ccccc2OC)s1	-91.8
COc1ccc(-c2cc(=O)c3cc(C)ccc3[nH]2)cc1	-63
CN(C)CC/C=C1\c2ccc(F)cc2Sc2cc(F)c(Cl)cc21	n
COc1ccc(C(=O)/C=C/Sc2nc3ccccc3o2)cc1	-169.0
Cc1ccccc1SCCNC(=O)CCc1ccccc1	-64.3
CCc1nnc(NC(=O)c2oc3cc(C)c(C)cc3c2C)s1	-102
CN1/C(=C\C(=O)c2cccc([N+](=O)[O-])c2)Sc2ccccc21	-83
COC(=O)c1ccc(N=Cc2c(C(F)(F)F)[nH]n(C)c2=O)cc1	-64.8
Oc1c(C(Nc2cccc(C(F)(F)F)c2)c2ccncc2)ccc2cccnc12 (stereo not drawn)	n
O=C(CSc1nnc2ccccn12)Nc1cccc(-c2nc3ccccc3s2)c1	-134
O=C(Nc1ccccc1C(=O)Nc1ccc2c(c1)OCO2)c1ccco1	-73.7
CCCC(=O)NC(c1ccccc1)c1ccc2cccnc2c1O (stereo not drawn)	n
O=C1CCN(Cc2ccccc2)CCN1CCOc1ccccc1	-99
